Experimental data: PubChem BioAssay (NCI)
This is part of a sample that, as a whole, favours compounds with a hit. Of some 83,000 tested, about 20% had one in any assay.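 Percent growth is the endpoint: 0 to 100 indicates growth inhibition (40 means 60% inhibition), 0 means no net growth, and negative values indicate cell death.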 A number with no mark means an inactive call. Activity calls are given as the source filed them. Rule for the calls: active = growth percent below 10; inactive = the rest.

Columns and labels:
Assay in all cases: NCI-60 one-dose screen, 48 h (100 = growth as untreated, 0 = no growth, -100 = all killed)
Conditions in all cases: 10 µM unless noted
DU-145 prostate = tested on: DU-145 prostate
K-562 leukemia = tested on: K-562 leukemia
MALME-3M melanoma = tested on: MALME-3M melanoma
MDA-MB-231 breast = tested on: MDA-MB-231 breast
RXF 393 renal = tested on: RXF 393 renal
SF-268 CNS = tested on: SF-268 CNS
SF-295 CNS = tested on: SF-295 CNS
SF-539 CNS = tested on: SF-539 CNS
UACC-257 melanoma = tested on: UACC-257 melanoma
M14 melanoma = tested on: M14 melanoma
HCT-15 colon = tested on: HCT-15 colon
HT29 colon = tested on: HT29 colon
SNB-75 CNS = tested on: SNB-75 CNS
SNB-19 CNS = tested on: SNB-19 CNS
U251 CNS = tested on: U251 CNS
PC-3 prostate = tested on: PC-3 prostate
SK-MEL-5 melanoma = tested on: SK-MEL-5 melanoma
UACC-62 melanoma = tested on: UACC-62 melanoma
LOX IMVI melanoma = tested on: LOX IMVI melanoma
SK-MEL-28 melanoma = tested on: SK-MEL-28 melanoma

SMILES	growth (DU-145 prostate)	growth (K-562 leukemia)	growth (MALME-3M melanoma)	growth (MDA-MB-231 breast)	growth (RXF 393 renal)	growth (SF-268 CNS)	growth (SF-295 CNS)	growth (SF-539 CNS)	growth (UACC-257 melanoma)	growth (M14 melanoma)	growth (HCT-15 colon)	growth (HT29 colon)	growth (SNB-75 CNS)	growth (SNB-19 CNS)	growth (U251 CNS)	growth (PC-3 prostate)	growth (SK-MEL-5 melanoma)	growth (UACC-62 melanoma)	growth (LOX IMVI melanoma)	growth (SK-MEL-28 melanoma)
CCOC(=O)c1c2ncccc2n2c(=O)n(-c3ccccc3C)nnc12	142%	86.4%	145%	104%	107%	117%	105%	91.8%	91.7%	99%	100%	112%	84%	105%	105%	122%	84%	95.3%	86.5%	157%
COc1ccc(Nc2nnc(SCc3ccccc3F)s2)cc1	111%	92.4%	119%	98.4%	101%	103%	97.7%	104%	106%	108%	103%	116%	102%	103%	104%	85.6%	104%	74.8%	104%	109%
CS(=O)(=O)c1ccc(Nc2nc(N[C@H]3CCCC[C@H]3N)nc3cc[nH]c(=O)c23)cc1	14.4%	10.9%	-31.9% (active)	-12.9% (active)	-54.7% (active)	-22.8% (active)	31.4%	-11.8% (active)	-5.02% (active)	43.5%	102%	15.5%	4.36% (active)	4.85% (active)	4.89% (active)	14.2%	-40.1% (active)	-33.9% (active)	-10.7% (active)	3.17% (active)
CCCCn1c(=O)c2c(nc(NCCc3ccc(O)c(O)c3)n2CCC)n(CCCC)c1=O	74.8%	37.7%	101%	58.6%	66.3%	74.6%	94.7%	87.7%	89.6%	75.9%	39.4%	70.9%	68.8%	92.3%	77.2%	43.9%	83.1%	86.2%	57.4%	86.9%
c1cc2ccc3cc2cc1CNCCOCCNCc1ccc2ccc(cc2c1)CNCCOCCNC3	-29.3% (active)	6.81% (active)	-64.5% (active)	-53.8% (active)	-40.1% (active)	-55.5% (active)	14.5%	-53.4% (active)	25.5%	89.6%	96.7%	-34.3% (active)	-98.7% (active)	-21.8% (active)	-20.4% (active)	-38.1% (active)	1.54% (active)	-52.8% (active)	-25.3% (active)	-8.69% (active)
O=[N+]([O-])c1ccc(N2c3ccncc3Sc3ccncc32)cc1	117%	83%	122%	77.1%	83.6%	129%	103%	99.3%	113%	106%	96.5%	121%	98.9%	107%	93.4%	88.1%	112%	93.2%	81.7%	115%
C[n+]1cc2c3c(ccc2c2ccc4cc5c(cc4c21)OCO5)OCO3	-94.4% (active)	-5.22% (active)	-76.9% (active)	-76.2% (active)	-77.1% (active)	-93.1% (active)	-63.1% (active)	-71.8% (active)	-87.6% (active)	-76.8% (active)	-81.2% (active)	-84.9% (active)	-78.8% (active)	-87.1% (active)	-82.2% (active)	-72.8% (active)	-99.4% (active)	-66.7% (active)	-73.9% (active)	-92.1% (active)
O=C(CSc1nccc(Nc2ccc(S(=O)(=O)Nc3nccs3)cc2)n1)c1ccc(F)cc1	105%	113%	103%	113%	112%	105%	103%	100%	96.5%	101%	98.1%	106%	94%	100%	102%	96.1%	98.7%	94.5%	97.5%	106%
